Test [1] is described as follows: AP1 Signaling Pathway (AID 357; active = well fitted curve in either direction with a large enough effect, not every such curve was filed as active; also: % is scaled to controls: 0 for no effect and ±100 for the full control effect). In short, it runs like this: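 Modulation of EGF-driven AP-1 transcription was assessed with a beta-lactamase reporter in ME-180 cells. Compound and EC50 EGF were co-incubated 5 hours at 37 °C before 2.5-hour CCF4 loading at room temperature and dual-emission reading.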
A short description of test [2]: NFAT Signaling Pathway (AID 444; active = well fitted curve in either direction with a large enough effect, not every such curve was filed as active;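 also: carbachol stimulus at about its EC50 of 1 µM final; % is scaled to controls: 0 for no effect and ±100 for the full control effect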). To be noted: Jurkat NFAT-bla M1, carbachol, beta-lactamase ratio, 5 h; at 17.2 µM (top of the series) unless noted. An outline of the steps:
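Jurkat cells with NFAT-driven β-lactamase reporter and co-expressed M1 receptor, stimulated with carbachol (final 1 uM, ~EC50), compound titration, 5 h at 37 °C. CCF4 loaded 1 h at RT; 460/530 nm ratio gave %activity and AC50.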

Test [3] is described as follows: Stat Signaling Pathway (AID 446; active = well fitted curve in either direction with a large enough effect, not every such curve was filed as active;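 also: ME-180 cervical cancer cells given 40 pM IL-6 alongside compound; SIE-controlled beta-lactamase reporter measured as 460/530 nm FRET emission ratio; % is scaled to controls: 0 for no effect and ±100 for the full control effect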). An outline of the steps:
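Overnight-plated ME-180 cells bearing a STAT Inducible Element beta-lactamase reporter; 5 h co-exposure to compound and 40 pM IL-6; values normalized to 300 pM IL-6 and 125 nM JAK inhibitor controls.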

Test [4] addresses Glucocorticoid receptor (Homo sapiens) (UniProt P04150). In words: GR-GFP Redistribution (AID 450;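 active = compounds whose dose series gives a full or clear partial fitted curve of increased nuclear translocation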; also: potency is read from the fitted curve at half-maximal effect). To be noted: U2OS GR-GFP nuclear translocation, laser cytometry, 2 h.
For test [5] the target is unchanged. The experiment in a line: GR-EFC Redistribution (AID 451; calls by dose curve; also: potency is read from the fitted curve at half-maximal effect). To be noted: CHO-K1 GR-EFC translocation, beta-gal luminescence, 2 h. In short, it runs like this:
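CHO-K1 cells expressing nuclear EA and GR-ED fragments of b-gal; compounds titrated up to 46 uM final, 2 h at 37 C. GR nuclear translocation read as complemented b-gal luminescence after 1 h RT detection.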

The target of test [6] is 3',5'-cyclic-AMP phosphodiesterase 4B (Homo sapiens) (UniProt Q07343). The experiment in a line: qHTS Assay for Inhibitors of PDE-IV (AID 607; active = well fitted activation curve with a large enough effect in the main read-out, with a control signal flat, not every such curve was filed as active; also: % of control where 0% means no effect). An outline of the steps: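 Live HEK293 cells with a modified cyclic nucleotide-gated (CNG) channel report intracellular cAMP via membrane-potential dye fluorescence (ex 535/em 590 nm). Endogenous PDE-IV was targeted. Compounds were tested at up to 22.9 uM final; RO 20-1724 100 uM served as control.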
Sequence of 3',5'-cyclic-AMP phosphodiesterase 4B (Homo sapiens) (Q07343 whole entry, looked up): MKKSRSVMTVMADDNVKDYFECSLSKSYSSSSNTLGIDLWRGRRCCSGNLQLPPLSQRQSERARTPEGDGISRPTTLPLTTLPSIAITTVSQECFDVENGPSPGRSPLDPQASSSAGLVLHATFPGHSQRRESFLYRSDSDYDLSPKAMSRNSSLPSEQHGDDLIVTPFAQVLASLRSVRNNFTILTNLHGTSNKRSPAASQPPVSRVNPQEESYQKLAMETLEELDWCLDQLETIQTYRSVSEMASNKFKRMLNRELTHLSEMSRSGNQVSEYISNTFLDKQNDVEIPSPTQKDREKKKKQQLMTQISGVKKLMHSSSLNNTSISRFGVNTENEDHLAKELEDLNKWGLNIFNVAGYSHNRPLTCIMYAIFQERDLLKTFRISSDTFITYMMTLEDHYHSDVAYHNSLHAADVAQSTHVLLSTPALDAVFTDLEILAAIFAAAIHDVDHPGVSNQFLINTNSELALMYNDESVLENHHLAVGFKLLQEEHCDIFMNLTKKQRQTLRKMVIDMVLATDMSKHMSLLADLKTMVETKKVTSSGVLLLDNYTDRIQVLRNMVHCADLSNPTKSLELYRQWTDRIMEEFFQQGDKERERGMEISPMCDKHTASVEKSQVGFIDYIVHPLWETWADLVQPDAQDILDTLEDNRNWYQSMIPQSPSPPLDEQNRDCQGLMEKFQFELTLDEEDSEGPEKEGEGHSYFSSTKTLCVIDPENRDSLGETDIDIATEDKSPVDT
For orientation: qHTS replaces the single test concentration by a dilution series.

A short description of test [7]: qHTS Assay for Lipid Storage Modulators (AID 1519; calls by dose curve). To be noted: Drosophila S3 cells, BODIPY lipid droplet/cell ratio, laser cytometry, cells loaded with oleic acid; for activity change, negative = inhibition: at 25.7 µM (top of the series). In short, it runs like this: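 Cells seeded at 5,000 per well were treated with compounds over a concentration series and loaded with oleic acid (400 uM, as added). Lipid droplet fluorescence (488 nm excitation, 500-530 nm channel) was read by laser-scanning cytometry and normalized to 20 uM Triacsin C.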

Test [8] deals with ATP-dependent 6-phosphofructokinase (Trypanosoma brucei brucei) (UniProt O15648). The experiment in a line: qHTS Assay to Find Inhibitors of T. brucei phosphofructokinase: hit validation (AID 492961).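 Also: luminescence reports ADP formed as PFK phosphorylates fructose-6-phosphate with ATP; % is scaled to controls: 0 for no effect and ±100 for the full control effect.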 In short, it runs like this:
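Compounds titrated; %activity normalized to 0x and 1x enzyme controls, curve-fitted. Readout: ADP-Glo luminescence after 45 min room-temperature reaction of 1.25 nM PFK, 0.1 mM ATP, 0.5 mM F6P, pH 8.0.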

Test [9] has as its target Ubiquitin carboxyl-terminal hydrolase 1 (Homo sapiens) (UniProt O94782). In words: Inhibitors of USP1/UAF1: Pilot qHTS (AID 504865).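 Also: rhodamine fluorescence freed from ubiquitin-rhodamine substrate followed over time; top concentration of the series differs between compounds; % is scaled to controls: 0 for no effect and ±100 for the full control effect; nearly all actives have a fitted effect of over 35% in size.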 In short, it runs like this: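 USP1/UAF1 complex at 1 nM preincubated 15 min at room temperature with compound, then Ub-Rho substrate added at 150 nM final. Fluorescence (480/540 nm) read kinetically in 50 mM HEPES pH 7.8, 0.5 mM EDTA, 1 mM TCEP, 0.1 mg/ml BSA, 0.01% Tween-20.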

In test [10] the target is Luciferin 4-monooxygenase (Photinus pyralis) (UniProt P08659). In words: Biochemical firefly luciferase enzyme assay for NPC (AID 624030).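 Also: purified P. pyralis luciferase at 10 nM with luciferin and ATP substrate; 0% = DMSO and -100% = full luciferase inhibition by PTC124 control; nearly all actives have a fitted effect of over 70% in size.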 In short, it runs like this: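 Purified P. pyralis luciferase at 10 nM in 50 mM Tris Acetate (final), luminescence read within 5 minutes of enzyme addition to compounds. Activity normalised to PTC124 versus DMSO; concentration-response curves classed by r2, magnitude and activity.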
Sequence of Luciferin 4-monooxygenase (Photinus pyralis) (P08659 whole entry, looked up): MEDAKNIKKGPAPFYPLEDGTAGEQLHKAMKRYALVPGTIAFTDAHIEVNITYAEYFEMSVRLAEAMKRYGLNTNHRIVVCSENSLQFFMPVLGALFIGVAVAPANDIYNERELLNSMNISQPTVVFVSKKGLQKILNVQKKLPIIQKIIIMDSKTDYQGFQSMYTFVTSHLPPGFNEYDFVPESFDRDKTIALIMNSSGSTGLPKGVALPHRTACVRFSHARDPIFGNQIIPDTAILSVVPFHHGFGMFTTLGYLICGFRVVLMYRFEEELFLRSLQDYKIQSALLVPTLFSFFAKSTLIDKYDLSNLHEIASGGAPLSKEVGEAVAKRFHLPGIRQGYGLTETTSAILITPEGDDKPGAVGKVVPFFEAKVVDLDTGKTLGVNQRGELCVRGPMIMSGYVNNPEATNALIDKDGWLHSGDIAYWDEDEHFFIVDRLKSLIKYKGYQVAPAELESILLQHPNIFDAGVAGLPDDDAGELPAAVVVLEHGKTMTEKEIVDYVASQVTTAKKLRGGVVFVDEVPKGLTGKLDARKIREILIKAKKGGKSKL

A short description of test [11]: qHTS profiling for inhibitors of Plasmodium falciparum proliferation (AID 504749). Also: nearly all actives have a fitted effect of over 60% in size. Also: potency is read from the fitted curve at half-maximal effect.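 As to activity, negative = inhibition: 0% = DMSO vehicle and full inhibition = artemisinin control.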 To be noted: P. falciparum in erythrocytes, SYBR Green DNA, 72 h. In short, it runs like this:
(§1)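 Each compound contacts P. falciparum-infected red blood cells for 72 h at 37 C; lysis buffer (Tris, EDTA, saponin, Triton X, SYBR Green I) is added and fluorescence measured next morning; values normalized to controls.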

The next test has as its system C2A. The description is as above. To be noted: P. falciparum in erythrocytes, SYBR Green DNA, 72 h; series mostly up to 12.8 µM. In short, it runs like this: as §1
In the next test the test system is CP191. The test is described as above. To be noted: P. falciparum in erythrocytes, SYBR Green DNA, 72 h; series mostly up to 12.8 µM. In short, it runs like this: as §1
The next test has as its system CP238. The test is described as above. To be noted: P. falciparum in erythrocytes, SYBR Green DNA, 72 h; series mostly up to 12.8 µM. In short, it runs like this: as §1
The next test deals with CP256. The description is as above. To be noted: P. falciparum in erythrocytes, SYBR Green DNA, 72 h; series mostly up to 12.8 µM. In short, it runs like this:
as §1

For another test, the system named is FAB9. The description is as above. To be noted: P. falciparum in erythrocytes, SYBR Green DNA, 72 h; series mostly up to 12.8 µM. In short, it runs like this: as §1
The next test has as its system JCK. The test is described as above. To be noted: P. falciparum in erythrocytes, SYBR Green DNA, 72 h; series mostly up to 12.8 µM. An outline of the steps: as §1
For another test, the system named is SC27B. The description is as above. To be noted: P. falciparum in erythrocytes, SYBR Green DNA, 72 h; series mostly up to 12.8 µM. An outline of the steps: as §1
Test [12] has as its target Cytochrome P450 1A2 (Homo sapiens) (UniProt P05177). In words: p450-cyp1a2 (AID 410; calls by dose curve;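 also: -100% = full effect of reference inhibitor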). An outline of the steps: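 Luminescent demethylation readout: Luciferin-ME (100uM, equal to Km) turned over by 20nM CYP1A2 for 60 min at room temperature after NADPH regeneration addition, following 10 min compound preincubation. Normalization used 57 uM furafylline as full inhibition.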

Test [13] has as its target Mitogen-activated protein kinase 10 (Mus musculus) (UniProt Q61831). In words: JNK3 AlphaScreen Assay (AID 530; active = well fitted curve in either direction with a large enough effect, not every such curve was filed as active). An outline of the steps:
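Activity was read by AlphaScreen after JNK3-containing HepG2 lysate (cytokine pre-activated) phosphorylated biotinylated GST-cJun with 10 uM ATP at room temperature. Phospho-Ser73 cJun antibody with Protein-A acceptor beads provided detection.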

Where [14] appears, read: measured here: cell count channel max response.
The mark [15] stands for this setting: measured here: lipid channel max response.
The mark [16] stands for this setting: at 12.8 µM (top of the series), parasite line A.
[17] abbreviates: at 12.8 µM (top of the series), parasite line B.

Molecules are shown by their SMILES. Results filed as inconclusive are left out. Activity calls are given as the source filed them. Unless noted, calls follow the shape of the dose curve; as a rule, active = well fitted curve in the direction sought with a large enough effect; inconclusive = small, poorly fitted or top-dose-only effect, or another doubt; inactive = no such curve, though single readings can be large; an effect the other way counts as inactive or inconclusive.

Sequence of ATP-dependent 6-phosphofructokinase (Trypanosoma brucei brucei) (O15648 whole entry, looked up): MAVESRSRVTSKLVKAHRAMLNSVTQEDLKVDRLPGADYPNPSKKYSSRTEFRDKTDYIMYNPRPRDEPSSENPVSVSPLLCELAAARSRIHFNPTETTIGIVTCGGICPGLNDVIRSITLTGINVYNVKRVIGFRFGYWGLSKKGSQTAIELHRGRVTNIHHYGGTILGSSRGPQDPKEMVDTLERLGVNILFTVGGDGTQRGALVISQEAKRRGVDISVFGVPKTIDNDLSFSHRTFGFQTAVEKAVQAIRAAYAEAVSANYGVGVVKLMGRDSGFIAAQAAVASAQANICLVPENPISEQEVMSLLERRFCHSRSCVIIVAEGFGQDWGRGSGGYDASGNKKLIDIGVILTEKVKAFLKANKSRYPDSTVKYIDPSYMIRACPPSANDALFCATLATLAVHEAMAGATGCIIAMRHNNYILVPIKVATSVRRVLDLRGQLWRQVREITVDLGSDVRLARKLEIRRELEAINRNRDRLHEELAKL
Sequence of Glucocorticoid receptor (Homo sapiens) (P04150 whole entry, looked up): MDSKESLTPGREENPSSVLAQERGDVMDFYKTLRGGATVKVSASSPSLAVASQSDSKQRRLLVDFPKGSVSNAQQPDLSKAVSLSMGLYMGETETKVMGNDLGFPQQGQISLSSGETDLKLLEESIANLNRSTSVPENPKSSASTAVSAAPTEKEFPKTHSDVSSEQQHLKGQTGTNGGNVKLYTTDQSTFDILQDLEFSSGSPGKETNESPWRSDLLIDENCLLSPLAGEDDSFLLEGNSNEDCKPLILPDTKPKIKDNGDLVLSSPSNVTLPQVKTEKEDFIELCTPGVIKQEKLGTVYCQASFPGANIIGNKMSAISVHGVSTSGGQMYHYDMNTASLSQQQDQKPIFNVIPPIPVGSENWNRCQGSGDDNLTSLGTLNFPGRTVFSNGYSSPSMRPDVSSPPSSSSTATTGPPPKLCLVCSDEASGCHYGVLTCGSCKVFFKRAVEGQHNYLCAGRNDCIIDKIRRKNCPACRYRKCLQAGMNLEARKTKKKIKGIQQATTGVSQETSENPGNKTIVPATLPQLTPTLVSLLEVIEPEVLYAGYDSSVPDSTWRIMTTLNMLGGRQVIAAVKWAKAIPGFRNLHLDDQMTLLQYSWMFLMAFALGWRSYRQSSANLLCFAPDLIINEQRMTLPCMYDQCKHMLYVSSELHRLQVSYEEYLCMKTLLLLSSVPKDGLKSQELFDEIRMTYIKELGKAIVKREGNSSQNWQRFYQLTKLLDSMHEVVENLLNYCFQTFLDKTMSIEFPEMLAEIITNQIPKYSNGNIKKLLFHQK
Sequence of Ubiquitin carboxyl-terminal hydrolase 1 (Homo sapiens) (O94782 whole entry, looked up): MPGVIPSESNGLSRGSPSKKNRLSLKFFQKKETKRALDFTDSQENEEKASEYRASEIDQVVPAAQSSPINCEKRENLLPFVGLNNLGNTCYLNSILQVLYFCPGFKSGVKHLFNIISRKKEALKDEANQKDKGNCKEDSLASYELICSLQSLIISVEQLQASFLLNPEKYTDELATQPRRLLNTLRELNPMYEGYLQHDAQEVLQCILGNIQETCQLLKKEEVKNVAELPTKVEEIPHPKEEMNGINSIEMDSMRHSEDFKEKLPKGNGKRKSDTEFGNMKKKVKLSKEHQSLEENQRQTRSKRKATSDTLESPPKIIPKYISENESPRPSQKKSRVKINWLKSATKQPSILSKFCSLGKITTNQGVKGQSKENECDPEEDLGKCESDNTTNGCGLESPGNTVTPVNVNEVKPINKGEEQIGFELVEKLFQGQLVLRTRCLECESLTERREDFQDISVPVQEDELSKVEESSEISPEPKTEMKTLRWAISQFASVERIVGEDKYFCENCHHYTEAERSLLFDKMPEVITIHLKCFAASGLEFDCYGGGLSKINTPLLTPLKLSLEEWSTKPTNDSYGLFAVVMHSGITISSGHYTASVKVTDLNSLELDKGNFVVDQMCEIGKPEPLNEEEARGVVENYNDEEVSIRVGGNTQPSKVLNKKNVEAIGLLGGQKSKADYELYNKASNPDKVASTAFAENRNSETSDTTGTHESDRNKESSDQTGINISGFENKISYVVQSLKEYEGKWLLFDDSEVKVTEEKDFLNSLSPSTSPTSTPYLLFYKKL
Sequence of Cytochrome P450 1A2 (Homo sapiens) (P05177 whole entry, looked up): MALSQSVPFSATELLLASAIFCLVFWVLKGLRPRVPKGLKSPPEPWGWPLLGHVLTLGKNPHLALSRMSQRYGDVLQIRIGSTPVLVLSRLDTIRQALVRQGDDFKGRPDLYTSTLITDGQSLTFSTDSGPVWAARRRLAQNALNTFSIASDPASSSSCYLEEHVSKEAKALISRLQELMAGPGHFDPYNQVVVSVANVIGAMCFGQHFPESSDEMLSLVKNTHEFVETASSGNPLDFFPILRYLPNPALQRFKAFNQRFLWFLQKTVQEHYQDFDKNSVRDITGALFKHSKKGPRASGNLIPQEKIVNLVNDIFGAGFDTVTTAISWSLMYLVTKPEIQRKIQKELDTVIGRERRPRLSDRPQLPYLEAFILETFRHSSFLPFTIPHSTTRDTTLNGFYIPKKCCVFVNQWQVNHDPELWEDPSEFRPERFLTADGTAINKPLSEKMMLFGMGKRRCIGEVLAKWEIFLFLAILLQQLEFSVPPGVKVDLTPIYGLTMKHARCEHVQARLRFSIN

Take `Cn1nnnc1SCC1=C(C(=O)O)N2C(=O)[C@@H](NC(=O)[C@@H](O)c3ccccc3)[C@@H]2SC1`: the outcome in [1], in test [3], in test [6] and in test [8] was inactive. For the same molecule, the activity change, negative = inhibition was -2.02% (inactive) in test [2] and 2.73% (inactive) in test [7]. The Potency in [4] and in test [5] was > 20.6 µM (inactive) throughout. The max response was -4.52% in test [7] (setting [14]) and -13.8% in test [7] (setting [15]). For the same molecule, the Potency result (in [9]; in test [10]; in the test on C2A; in the test on CP191; in the test with CP238; in the test with CP256) was “inactive” throughout. In addition, the Potency entry in the test on FAB9, in the test on JCK and in the test with SC27B was “inactive” each time. For the same molecule, the activity, negative = inhibition is 11.7% (inactive) in [11] (setting [16]) and 11% (inactive) in test [11] (setting [17]).

For `COc1cc2nc(N3CCN(C(=O)[C@@H]4COc5ccccc5O4)CC3)nc(N)c2cc1OC`, the molecule was classed as inactive in [1] and in test [6]. Further, the Potency result (in test [12]; in test [13]; in test [10]; with C2A; in the test with CP238; with CP256) was “inactive” in each case. Also, the Potency entry with FAB9, in the test on JCK and in the test on SC27B was “inactive” each time. In test [7], the activity change, negative = inhibition was -1.08% (inactive). Further, the max response is -1.2% in test [7] (setting [14]) and -1.61% in test [7] (setting [15]). The activity, negative = inhibition in test [11] (at 28.7 µM (top of the series), parasite line B) is -13.1% (inactive). In the test on CP191, the Potency was 7.94 µM (active).

`C=C1c2c(Cl)ccc(O)c2C(O)=C2C(=O)[C@@]3(O)C(O)=C(C(N)=O)C(=O)[C@@H](N(C)C)[C@@H]3[C@@H](O)[C@H]12`: the result in test [1], in test [3], in test [6] and in test [8] was inactive. Also, the activity change, negative = inhibition in test [2] is -26.3% (inactive); in test [7], 1.11% (inactive). The Potency in test [4] and in test [5] was > 20.6 µM (inactive) in each case. The Potency result (in test [13]; in test [10]; with CP191; in the test on CP238; in the test with CP256; in the test on FAB9) was “inactive” throughout. Further, in the test on JCK, the Potency entry is “inactive”. The results for the max response in test [7] (setting [14]) and in test [7] (setting [15]) were -8.18% and -8.74%, respectively.

On to `CS(=O)(=O)c1ccc([C@H](O)[C@H](CF)NC(=O)C(Cl)Cl)cc1`, for which the molecule was classed as inactive in test [1], in [3], in test [6] and in test [8]. For the same molecule, the activity change, negative = inhibition in [2] was 1.9% (inactive); in [7], 1.06% (inactive). The Potency in test [4] and in test [5] was > 20.6 µM (inactive) each time. For the same molecule, the Potency result in test [13] and in test [10] was “inactive” throughout. Moreover, the max response in test [7] (setting [14]) worked out at 1.07%; in test [7] (setting [15]) it was 2.55%.

On to `CCCCC[C@H](O)/C=C\[C@@H]1[C@H](O)CC(=O)[C@@H]1CCCCCCC(=O)O`, for which the outcome in [1], in test [3], in test [6] and in [8] was inactive. For the same molecule, the activity change, negative = inhibition in test [2] was -1.09% (inactive); in [7] it was -3.38% (inactive). Further, the Potency in [4] and in test [5] was > 20.6 µM (inactive) throughout. The Potency result (in [13]; in test [9]; in test [10]; in the test on C2A; in the test on CP191; with CP238) was “inactive” each time. Moreover, the Potency result in the test with CP256, with FAB9, in the test with JCK and in the test with SC27B was “inactive” each time. Also, the max response was -5.83% in [7] (setting [14]) and -11.1% in test [7] (setting [15]). Moreover, the activity, negative = inhibition in test [11] (setting [16]) is 8.32% (inactive); in test [11] (setting [17]), 1.76% (inactive).
